The values that follow come from publication PMC7826789 (International Journal of Molecular Sciences, 2021).

The test system of assay [1] is MAPK7.
Assay [2] relates to MARK3.
Assay [3] relates to MELK.

Turning to `CCOc1cc(N2CCC(O)CC2)ccc1Nc1ncc2c(n1)N(C)c1ccccc1C(=O)N2C` [XMD8-92], the Kinases covered entry in assay [1] is recorded as “MAPK7”.

Regarding `CCOc1cc(C(=O)N2CCC(N3CCN(C)CC3)CC2)ccc1Nc1ncc2c(n1)N(C1CCCC1)c1ccccc1C(=O)N2C` [ERK5-IN-1], the Kinases covered result in assay [1] is given as “MAPK7”.

In the case of `FC1=CC(C3=NC2=CC(OC)=C(OC)C=C2C(N[C@H]4[C@H]([C@](C)(O)C)CNC4)=N3)=C(O)C=C1.Cl.Cl` [CCT241533], the Kinases covered result in assay [2] is “MARK3”.

On to `CC(C)COC(=O)c1ccc2c(c1)/C(=C/Nc1ccc(S(N)(=O)=O)cc1)C(=O)N2` [GW416981X], for which the Kinases covered entry in assay [3] is recorded as “MELK”.

With `NS(=O)(=O)c1ccc(N/N=C2\C(=O)Nc3ccc(C(=O)NCCc4c[nH]cn4)cc32)cc1` [GW300660X], the Kinases covered entry in assay [3] is given as “MELK”.
